PubChem BioAssay AID624169 (The Scripps Research Institute Molecular Screening Center, 2012)
Several values for one entry are separate records, joined by “and”; a condition that tells them apart may be missing. Equal values may be shown once. About 2,400 (0.67%) of roughly 360,000 compounds were called active. The list comes from a sample in which actives are over-represented; it also holds similar structures and randomly drawn compounds. A number with no mark means an inactive call.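 The calls were made as follows: active = activation above a run cutoff, the mean activation of all tested compounds plus 3 SD (cut at about 14% in these data); inactive = the rest.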

molecular target: 5-hydroxytryptamine receptor 2A (Mus musculus) (UniProt P35363); experiment: activation of mouse 5-HT2A receptor – cell-based, luminescence, primary screen (AID 624169); details: CHO-K1 mHTR2A beta-arrestin complementation, at 7.6 µM, active compounds read high, percent of 30 µM serotonin response;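 also: 0% = plate median of compound wells and 100% = 30 µM serotonin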
Sequence (P35363 whole entry, looked up): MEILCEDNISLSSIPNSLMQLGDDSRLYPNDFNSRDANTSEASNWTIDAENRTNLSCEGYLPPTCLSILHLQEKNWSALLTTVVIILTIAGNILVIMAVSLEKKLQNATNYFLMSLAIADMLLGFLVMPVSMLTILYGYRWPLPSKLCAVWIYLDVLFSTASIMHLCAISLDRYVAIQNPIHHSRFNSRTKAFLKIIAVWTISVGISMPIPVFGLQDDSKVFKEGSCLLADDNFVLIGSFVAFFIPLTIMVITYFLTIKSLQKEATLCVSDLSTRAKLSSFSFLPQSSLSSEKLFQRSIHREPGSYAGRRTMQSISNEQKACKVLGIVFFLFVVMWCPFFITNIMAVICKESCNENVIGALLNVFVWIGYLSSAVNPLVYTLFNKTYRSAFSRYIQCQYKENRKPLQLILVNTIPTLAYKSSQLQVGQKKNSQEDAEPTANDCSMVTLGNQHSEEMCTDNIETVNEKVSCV

| Compound | activation |
| --- | --- |
| CC(=O)NS(=O)(=O)c1ccc(NC(=O)C2C3C=CC(C3)C2C(=O)O)cc1 (centres undefined) | 2.61% |
| CC1(Cc2cccc(C#N)c2)C(=O)Nc2ccc(-c3cccc(C(F)(F)F)c3)cc21 (centres undefined) | 16.7% (active) |
| COC(=O)c1ccc(-c2c(-c3ccccc3)ncc3cc(OC)c(OC)cc23)cc1 | 6.54% |
| CCCCn1c(N)c(N(CC(C)C)C(=O)CSc2ccc([N+](=O)[O-])cc2)c(=O)[nH]c1=O | 20.3% (active) |
| Cc1cc(C)cc(C(=O)N(CCc2ccccc2)C2=CC3CCC(C2)N3C)c1 (centres undefined) | -10.4% |
| O=C(CN1C(=O)NC2(CCCCCC2)C1=O)Nc1ccc([N+](=O)[O-])cc1 | -2.54% |
| COc1ccccc1C(c1nnnn1CC1CCCO1)N1CCN(c2ccccc2)CC1 (centres undefined) | -1.76% |
| Cn1c(=NC(=O)c2cnccn2)sc2ccccc21 | -2.18% |
| Cc1cc([N+](=O)[O-])ccc1NC1CCCC1 | 15.6% (active) |
| O=C(c1ccco1)N(Cc1nc2ccccc2c(=O)[nH]1)C1CCCC1 | 3.03% |
| O=C(Cc1ccccc1)n1nc(-c2ccccc2)nc1NCc1ccco1 | 17.4% (active) |
| O=C(OCCOc1ccccc1F)c1cc(S(=O)(=O)N2CCOCC2)ccc1F | -6.59% |
| CC(=O)C1=C(O)C(=O)N(c2ccc(S(N)(=O)=O)cc2)C1c1ccccc1F (centres undefined) | 3.54% |
| CC(=O)N1c2ccc(S(=O)(=O)N3CCC(C(=O)NCc4ccc(F)cc4)CC3)cc2CC1C (centres undefined) | 5.7% |
| CCn1cc(C(=O)OCC(=O)Nc2cccc(C)c2)c(=O)c2ccc(C)nc21 | 20.9% (active) |
| Oc1ccc(CN2CCN(c3ncccn3)CC2)cc1 | 30.1% (active) |
| Cc1noc(C)c1COc1ccccc1C(=O)N(C)CC(=O)Nc1cccc(F)c1 | -2.16% |
| CSc1ncnc2c1ncn2CCCNCc1ccco1 | 5.16% |
| COC(=O)[C@@H]1CCCN1C(=O)c1cc(COc2cccc3cccnc23)on1 | 2.24% |
| CC(C)(C)NC(=O)C(=O)NCc1ccncc1 | -5.23% |
| Cc1ccc(S(=O)(=O)/N=C(\N)c2ccc(F)cc2)cc1 | 0.59% |
| CCCCn1c(N)c(N(CC(C)C)C(=O)CN(C)S(=O)(=O)c2ccc(F)cc2)c(=O)[nH]c1=O | 2.45% |
| O=C(NCCS(=O)(=O)N1CCN(c2ccc(F)cc2)CC1)c1ccc2c(c1)OCO2 | 5.83% |
| COCCCn1cc(CN2CC(N(C)C)CS2(=O)=O)nn1 (centres undefined) | 5.48% |

| Compound | activation |
| --- | --- |
| NCCCC[C@@H]1NC(=O)[C@H](CCC(=O)O)NC(=O)c2cc([N+](=O)[O-])cc(I)c2NCC[C@@H](C(N)=O)NC1=O | -1.82% |
| O=C(O)C1CC=CCC1C(=O)NCCc1ccccc1 (centres undefined) | 7.31% |
| CC(=O)N1c2ccc(S(=O)(=O)N3CCC(C(=O)NC4CCCCC4C)CC3)cc2CC1C (centres undefined) | 15.7% (active) |
| CC1(C)CC(=O)C=C(c2ccccc2CO)C1=O | 3.89% |
| O=C(OCC(=O)N1CCN(C(=O)c2ccco2)CC1)c1c(Cl)cccc1Cl | -3.04% |
| CC(C)CNC(=S)NNC(=O)c1ccccc1OC(F)F | 1.02% |
| NC(=O)c1ccc(CN2CCC(Cc3ccccc3)CC2)cc1 | -5.52% |
| Cc1onc(-c2ccccc2)c1-c1nnc(COC(=O)c2ccc(N(C)C)cc2)o1 | -6.2% |
| N#CCSc1nn(-c2ccc(F)cc2)c(=S)s1 | 15.4% (active) |
| Cc1cccc(N2CC(C)Cn3c2nc2c3c(=O)n(CC(=O)OCc3ccccc3)c(=O)n2C)c1 (centres undefined) | 0.76% |
| CC1CCCCC1NC(=O)CCS(=O)(=O)c1ccc2c(c1)NC(=O)CO2 (centres undefined) | 1.84% |
| CC(=O)OCCOCn1cnn2c(=O)c(Br)c(C)nc12 | 1.26% |
| O=C(CN(Cc1ccc(Br)cc1)S(=O)(=O)c1ccccc1)NCc1ccncc1 | -1.63% |
| CCOC(=O)C1CCN(C(=O)C2CCCN(S(=O)(=O)c3ccc(OC)c(Cl)c3)C2)CC1 (centres undefined) | -2.55% |
| CSc1ccc(NC(=O)N2CC(C)OC(C)C2)cc1 (centres undefined) | -3.29% |
| CC(C)Oc1ccccc1C(=O)NC(CO)C(=O)O (centres undefined) | 21.6% (active) |
| CC(=O)c1ccc(NC(=O)C(C)OC(=O)c2ccc(NS(=O)(=O)c3ccc4[nH]c(=O)[nH]c4c3)cc2)cc1 (centres undefined) | -1.56% |
| Cc1oc2cc(Br)c(O)c(Br)c2c1C(=O)c1ccccc1 | 16% (active) |
| CCOc1ccc(/C(O)=C2\C(=O)C(=O)N(c3ccc(OC)cc3)C2c2ccccc2[N+](=O)[O-])cc1 (centres undefined) | 23.9% (active) |
| Cc1ccccc1C(=O)N1CCC(C(=O)Oc2ccc(C#N)cc2)CC1 | -3.91% |
| CC(C(=O)N(C)CC(=O)Nc1ccccc1C(F)(F)F)N1C(=O)c2ccccc2C1=O (centres undefined) | -1.36% |
| COc1nc(NC2CCCCC2)nc(N2CCCCCC2)n1 | -0.64% |
| S=C(Nc1ccc(Cl)cc1Cl)N1CCCC1 | -3.15% |
| CCOC(=O)N1CCC(Nc2c(NCCCN3CCN(c4ccc(OC)cc4)CC3)c(=O)c2=O)CC1 | 4.04% |

| Compound | activation |
| --- | --- |
| Cc1ccccc1NC(=O)CCOc1ccccc1 | 4.29% |
| CCCCC1N2CC3([N+](=O)[O-])CN1CC([N+](=O)[O-])(C2)C3(C)C (centres undefined) | -2.15% |
| CC[C@@H](C)[C@H](NC(=O)CCc1c(C)c2cc3c4c(oc3c(C)c2oc1=O)CCCC4)C(=O)O | 6.8% |
| COc1ccccc1CN1CCN(Cc2cc(OC)c(OC)cc2OC)CC1 | 25.8% (active) |
| O=C(c1cccs1)n1nc(NCc2ccccc2)nc1NCc1ccccc1 | -1.74% |
| CN(N)c1nc(N2CCCC2)nc(N2CCCC2)n1 | 3.15% |
| CC(C)NC(=O)CSc1nnc(COc2ccccc2Cl)o1 | 0.27% |
| CC(C)c1nnc(NC(=O)CCC(=O)N2CCN(c3cccc(Cl)c3)CC2)s1 | 10.8% |
| Cc1ccc(S(=O)(=O)N[C@H]2CCC[C@@H]2O)cc1 | 0.49% |
| O=C(OCC(=O)N1CCOCC1)c1ccc2ccccc2c1 | 14.5% (active) |
| COc1ccc2c(c1)C(=C(C#N)C#N)C(=O)N2CCc1ccccc1 | -0.11% |
| COc1ccc2c(c1)C(C)=CC(C)(C)N2C(=O)CNCc1ccc2c(c1)OCO2 | -18.1% |
| Cc1ccc2nc(-c3ccncc3)cc(C(=O)Nc3ccncc3)c2c1 | 14.5% (active) |
| CC1=NCCN1S(=O)(=O)c1cccc([N+](=O)[O-])c1 | -2.76% |
| COC(=O)[C@]12CCCCC=C1N(Cc1ccc3c(c1)OCO3)C(=O)[C@H](CC(=O)N1CCOCC1)C2 | 2.87% |
| COCCCN1C(=O)c2ccc(C(=O)OCC(=O)NCc3ccccc3OC)cc2C1=O | -1.38% |
| CCCCn1c(N)c(N(CCOC)C(=O)c2sc3ccccc3c2Cl)c(=O)[nH]c1=O | -2.4% |
| COc1ccc(C(C)=O)cc1COC(=O)Cn1cnc2ccccc2c1=O | 16.5% (active) |
| Cc1noc(C)c1S(=O)(=O)N(CC(=O)NCc1ccc(Cl)cc1)c1ccc2c(c1)OCO2 | 10.9% |
| Fc1cccc(Cl)c1COc1ccc(-c2nnco2)cc1 | 0.11% |
| Cc1cc(OCCCC(=O)NCCN2C(=O)S/C(=C\c3cccnc3)C2=O)ccc1Cl | 8.37% |
| COc1ccc(Cn2c(=O)sc3ccccc32)cc1OC | 8.35% |
| C/C(=N/NC(=O)c1ccc(Br)o1)c1ccc(C)o1 | 0.28% |
| COc1ccc(OC)c(C(O)c2ncc(-c3cccc(C(F)(F)F)c3)[nH]2)c1 (centres undefined) | -2.32% |

| Compound | activation |
| --- | --- |
| Cc1c(C(=O)NCC2CC2)sc(=O)n1Cc1cccc(F)c1 | 15% (active) |
| CCCC1CCC(=NNC(=S)NCCc2ccccc2)CC1 (centres undefined) | 0.18% |
| Cc1ccc(C2(c3ccc(C)cc3)NC(=O)N(Cc3c(C)noc3C)C2=O)cc1 | -0.69% |
| Oc1ccccc1C1=NN(c2ccccc2)C(c2ccccc2)C1 (centres undefined) | 5.22% |
| COc1ccc(/C(=N\O)c2nccc3cc(OC)c(OC)cc23)cc1OC | 24.7% (active) |
| CC1=C(C(=O)N2CCOCC2)CC(CC(=O)NCC2CCCCC2)C(=O)N1Cc1ccc(F)cc1 (centres undefined) | 0.51% |
| CCCCN(C(=O)c1ccc(C)o1)c1c(N)n(CCCC)c(=O)[nH]c1=O | -12.3% |
| CC(=O)N1CCN(C(=O)c2cc(-c3ccc(Cl)s3)nc3ccccc23)CC1 | -0.1% |
| COCCCN1C(=O)c2ccc(C(=O)Nc3ccc(OC)cc3OC)cc2C1=O | 12.7% |
| CN[C@H]1C[C@H]2c3cc(Oc4ccccc4C)ccc3CCN2C(=O)[C@H]1[C@H](C)O | 0.5% |
| C[C@H](O)[C@@H]1C(=O)N2CCc3ccc(N4CCOCC4)cc3[C@@H]2C[C@@H]1N(C)C(=O)C(C)(C)C | 9.06% |
| O=C(O)C1C2C=CC(O2)C1C(=O)NCCc1cccc(Cl)c1 (centres undefined) | 21.1% (active) |
| CC(C)(C)C(=O)OCc1nc(-c2ccc(O)c(O)c2)cs1 | 14.9% (active) |
| CN1OC[C@@H]2CN[C@H](c3ccc(-c4ccccc4)cc3)C[C@@H]21 | -5.82% |
| CCCCn1c(N)c(N(CCC(C)C)C(=O)c2ccc([N+](=O)[O-])o2)c(=O)[nH]c1=O | 5.32% |
| c1cnc(N2CCN(c3ccc4ccccc4n3)CC2)nc1 | -1.28% |
| CC(C)(C)SCCSC1=CC(=O)CC(c2ccccc2)C1 (centres undefined) | -1.98% |
| CN1C(=O)c2ccc(NC(=O)c3c(F)c(F)c(F)c(F)c3F)cc2C1=O | 5.38% |
| O=C(COC(=O)CCOc1ccccc1)Nc1cc(S(=O)(=O)N2CCCCC2)ccc1Cl | 2.8% |
| N#Cc1c(NC(=O)C2CC(Cl)=CCC2C(=O)O)sc2c1CCCCC2 (centres undefined) | 5.86% |
| O=C(O)Cc1csc(-c2cccc(Oc3ccccc3)c2)n1 | 5.47% and 2.04% |
| CCOC(=O)[C@]12CCCC=C1N(CCC1=CCCCC1)C(=O)[C@H](CC(=O)NCCCCc1ccccc1)C2 | 3.93% |
